In PubChem BioAssay (EPA / NIEHS):
Results filed as inconclusive are left out. Calls of active or inactive are those of the source. The calls were made as follows: active = hit-call score of the fitted dose curve at least 0.9, where 1 is the maximum; inconclusive = response in the unintended direction; inactive = score below 0.9.

The compounds below were run against human Peroxisome Proliferator-activated Receptor alpha (PPARa), PPARA (gene 5465) (UniProt Q07869) (assay: ATG_PPARa_TRANS: Attagene TRANS-FACTORIAL HepG2 Assay for human Peroxisome Proliferator-activated Receptor alpha (PPARa) (AID 2283001);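 as to AC50: potency for gain of reporter signal over DMSO so agonist or activator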).
Procedure: ATG_TRANS is a cell-based, multiplexed-readout assay that uses HepG2, a human liver cell line, with measurements taken at 24 hours after chemical dosing in a 24-well plate.ATG_PPARa_TRANS is one of 30 assay component(s) measured or calculated from the ATG_TRANS assay. It is designed to make measurements of mRNA induction, a form of inducible reporter, as detected with fluorescence intensity signals by Reverse transcription polymerase chain reaction (RT-PCR) and Capillary electrophoresis technology.Data from the assay component ATG_PPARa_TRANS was analyzed into 1 assay endpoint. This assay endpoint, ATG_PPARa_TRANS, was analyzed in the positive analysis fitting direction relative to DMSO as the negative control and baseline of activity. Using a type of inducible reporter, measures of mRNA for gain-of-signal activity can be used to understand the reporter gene at the transcription factor-level as they relate to the gene PPARA. Furthermore, this assay endpoint can be referred to as a primary readout, because this assay has produced multiple assay endpoints where this one serves a reporter gene function. To generalize the intended target to other relatable targets, this assay endpoint is annotated to the nuclear receptor intended target family, where the subfamily is non-steroidal.
Human liver HepG2 cells are transiently transfected with multiple reporter transcription units (MRTUs) in 6-well plates using FuGene 6 reagent (Roche; 3 ml FuGene/1 mg DNA). The MRTU constructs are regulated by a cis-regulating element (promoter). […] A major difference between the CIS and TRANS system is that in CIS activities of endogenous TFs are measured, whereas the TRANS assay evaluates changes in activities of exogenous, chimeric NR-Gal4 proteins. […] At the end of 24 hour incubation, total RNA was isolated using TriZol reagent (Invitrogen). The isolated RNA is then reverse-transcribed using oligo(dT) primer and Mo-MLV reverse transcriptase (Invitrogen) with DNAse I (Ambion) treatment for 30 min. The one-tenth of the produced cDNA was amplified by PCR using Taq DNA polymerase (Invitrogen) and two reporter sequence-specific primers. The PCR products were fluorescently labeled by primer extension with 6-arboxyfluorescein (6-FAM) 5'-labeled reporter sequence-specific primer (2 min at 95 C, 20 s at 68 C and 10 min at 72 C) and these products were digested with 5U of HpaI (New England Biolabs) for 2h at 37 C. The fragments were purified using Qiaquick PCR columns (Qiagen), analyzed on an ABI 3130xL genetic analyzer (Applied Biosystems) with peak positions identified by using a set of X-rhodamine (ROX)-labeled MapMarker1000 molecular weight standards (BioVentures). The raw capillary electrophoresis data was processed using Attagraph software (Attagene).

human Peroxisome Proliferator-activated Receptor alpha (PPARa), PPARA (gene 5465), sequence (Q07869 whole entry, looked up): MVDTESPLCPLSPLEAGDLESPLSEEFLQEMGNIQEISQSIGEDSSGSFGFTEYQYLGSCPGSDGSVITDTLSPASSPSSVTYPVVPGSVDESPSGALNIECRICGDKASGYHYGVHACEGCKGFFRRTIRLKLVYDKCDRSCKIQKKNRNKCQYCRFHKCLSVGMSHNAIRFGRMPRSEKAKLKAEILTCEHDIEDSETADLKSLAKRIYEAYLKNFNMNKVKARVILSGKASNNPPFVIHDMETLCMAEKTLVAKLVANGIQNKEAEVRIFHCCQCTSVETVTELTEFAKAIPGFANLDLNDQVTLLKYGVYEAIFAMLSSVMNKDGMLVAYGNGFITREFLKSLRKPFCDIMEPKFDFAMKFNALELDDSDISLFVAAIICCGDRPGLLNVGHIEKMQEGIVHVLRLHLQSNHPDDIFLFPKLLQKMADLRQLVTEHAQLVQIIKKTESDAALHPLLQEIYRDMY

outcome, inactive:
Cc1ccc2oc(=O)ccc2c1
CC(C)c1ccc(C#N)cc1
CC(=O)c1ccc[nH]1
CCOc1nc(F)cc2nc(S(=O)(=O)Nc3c(Cl)cccc3C(=O)OC)nn12
COC(=O)c1ccc2cc(C(=O)OC)ccc2c1
C=CC(=O)OCCOC1C2CCC1C1CC=CC12 (stereo not given)
CCCCCCCCC(=O)OCC
COC(=O)c1ccccc1OC
NC(=O)c1ccccc1O
Nc1nc2ccccc2[nH]1
C/C=C\C/C=C/CCCCCCCCOC(C)=O
NC(CO)(CO)CO
Cc1cccc(N(C)C(=S)Oc2ccc3ccccc3c2)c1
CC(CC=O)CCCC(C)(C)O (stereo not given)
NC(=O)N=NC(N)=O
O=S(=O)(O)c1ccccc1C=Cc1ccc(-c2ccc(C=Cc3ccccc3S(=O)(=O)O)cc2)cc1
O=C(O)CCCC[C@@H]1SC[C@@H]2NC(=O)N[C@@H]21
CCCCCCCOC(=O)CCC
NC(=O)C1CO1 (stereo not given)
O=C1CCCCCN1SSN1CCCCCC1=O
O=C1CCCC(=O)O1
CCCCCCC1(C)CCC(=O)O1 (stereo not given)
CCN(CCC#N)c1ccc(N=Nc2c(Cl)cc([N+](=O)[O-])cc2Cl)cc1
O=C1c2cccc(O)c2C(=O)c2c(O)cc(CO)cc21
CCC(C)OC(=O)c1ccc(O)cc1 (stereo not given)
CCCCCCCC[N+](C)(CCCCCCCC)CCCCCCCC
C(=CC=Nc1ccccc1)C=CNc1ccccc1
CC(C)=CCCC(C)C=O (stereo not given)
COCc1c(C(C)C)nc(C(C)C)c(/C=C/[C@@H](O)C[C@@H](O)CC(=O)O)c1-c1ccc(F)cc1
CC(C)(C)c1ccc(OC(=O)c2ccccc2O)cc1
O=[N+]([O-])C1(Br)COCOC1
CN(C)c1ccc(C(=N)c2ccc(N(C)C)cc2)cc1
O=C(O)CC(C(=O)O)C(CC(=O)O)C(=O)O (stereo not given)

AC50, active:
CCCCCCCCCCC=CC#N 38 µM
Oc1ccc(Cl)cc1Cc1cc(Cl)ccc1O 6.86 µM
CCCCC/C=C\C/C=C\CCCCCCCC(=O)OC 32 µM
CCCCCCCCCCCSCC(=O)O 2.85 µM
CC(C)c1ccc2c(c1)CC[C@H]1[C@](C)(CN)CCC[C@]21C 6.09 µM
CC(C)CCCCCOC(=O)CCS 9.41 µM
O=C(O)c1ccccc1Nc1cccc(C(F)(F)F)c1 13.9 µM
